About 83,000 compounds went through this panel and 20% of them were active in at least one assay; those are over-represented in the sample as a whole.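 Step 1: grow cells in 96-well plates. Step 2: add test compound at a single concentration. Step 3: incubate 48 h. Step 4: record percent growth.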 The source made the active and inactive calls. Rule for the calls: active = growth percent below 10; inactive = the rest.
Legend:
Assay in all cases: NCI-60 one-dose screen, 48 h (100 = growth as untreated, 0 = no growth, -100 = all killed)
Settings in all cases: 10 µM
[1] = test system: SR leukemia
[2] = test system: RPMI-8226 leukemia
[3] = test system: OVCAR-8 ovarian
[4] = test system: OVCAR-5 ovarian
[5] = test system: OVCAR-4 ovarian
[6] = test system: SK-OV-3 ovarian
[7] = test system: OVCAR-3 ovarian
[8] = test system: HS 578T breast
[9] = test system: NCI/ADR-RES ovarian
[10] = test system: T-47D breast
[11] = test system: MDA-MB-435 melanoma
[12] = test system: SW-620 colon
[13] = test system: MCF7 breast
[14] = test system: HCT-116 colon
[15] = test system: HCC-2998 colon
[16] = test system: KM12 colon
[17] = test system: IGROV1 ovarian
[18] = test system: BT-549 breast

Measured: growth

CCN(CC)CCCC(C)N=C(C1=C(C(=NC(C)CCCN(CC)CC)c2cccc(OC)c2)C(=O)NC1=O)c1cccc(OC)c1 (configuration not stated)
inactive: [8] 16.4%
active: [1] 2.6% | [2] -30.6% | [3] -11.3% | [4] -3.07% | [5] -23.5% | [6] 9.81% | [7] -17.7% | [9] 4.23% | [10] -37.3% | [11] -91.1% | [12] -9.07% | [13] -29.8% | [14] -19% | [15] -69.9% | [16] 2.43%

COc1cc2c(cc1OC)C(C(CCCCCC(CCC(C)C)C1NCCc3cc(OC)c(OC)cc31)CCC(C)C)NCC2 (configuration not stated)
active: [2] -57.1% | [3] -89.3% | [4] -100% | [5] -100% | [6] -99.5% | [7] -99.9% | [8] -41% | [9] -95.9% | [10] -85.2% | [12] -83.8% | [13] -92.7% | [14] -100% | [15] -94.2% | [16] -97%
inactive: [1] 12.1%

CC(C)(C)c1ccc(S(=O)(=O)Oc2ccc(NC(=O)C3CCCCC3)cc2)cc1
active: [10] 0.897%
inactive: [1] 42.6% | [2] 13.6% | [3] 51% | [4] 85.1% | [5] 47.5% | [17] 76.3% | [7] 40.7% | [8] 81.4% | [9] 29.8% | [18] 51.8% | [11] 59.6% | [12] 51.9% | [13] 19.8% | [14] 30.8% | [15] 51.8% | [16] 31.7%

CN1C(=O)C2(Nc3cc(Cl)ccc3S2)c2cc(Cl)ccc21 (configuration not stated)
inactive: [1] 70.6% | [2] 80.4% | [3] 97.4% | [4] 107% | [5] 70.3% | [17] 102% | [7] 95.9% | [8] 91.1% | [10] 71.6% | [18] 80.1% | [11] 98.4% | [12] 94% | [13] 75.4% | [14] 82.9% | [15] 93.5% | [16] 99%

CC(=O)Nc1ccc(S(=O)(=O)N/N=C(\C)c2ccc(C)cc2C)cc1
inactive: [1] 113% | [2] 104% | [3] 98.5% | [4] 98.4% | [5] 102% | [6] 98.5% | [7] 111% | [8] 134% | [9] 112% | [10] 106% | [18] 111% | [12] 101% | [13] 88.2% | [14] 102% | [15] 101% | [16] 110%

O=C(CCl)Oc1ccc(OC(=O)CCl)cc1
inactive: [1] 68.7% | [2] 25.7% | [3] 88.8% | [4] 111% | [5] 91.3% | [17] 93.1% | [7] 77.6% | [8] 82.4% | [9] 79.4% | [18] 46.9% | [11] 85.3% | [12] 89.8% | [13] 77.9% | [14] 94.5% | [15] 109% | [16] 83.7%

COc1cc(NC(=O)Nc2cnc(Nc3ccc(N4CCOCC4)cc3)nc2Oc2cccc(OC)c2)cc(OC)c1
active: [3] -10.8%
inactive: [1] 46.1% | [2] 53.3% | [4] 96.5% | [5] 13.7% | [17] 43.4% | [7] 41.7% | [8] 23.2% | [9] 61% | [10] 49.6% | [18] 28.8% | [11] 51.6% | [12] 72.6% | [13] 50.6% | [14] 32.4% | [15] 45.4% | [16] 53.3%

Nc1nc(-c2ccc(Cl)cc2)cc(-c2cc3ccccc3oc2=O)n1
inactive: [1] 106% | [2] 98.6% | [3] 106% | [4] 108% | [5] 100% | [17] 55.1% | [7] 100% | [8] 107% | [9] 108% | [11] 104% | [12] 97.2% | [13] 79.8% | [14] 87.7% | [15] 126% | [16] 103%

COc1cc(-c2ccc(N=Nc3ccc4c(S(=O)(=O)O)ccc(N)c4c3O)c(OC)c2)ccc1N=Nc1ccc2c(S(=O)(=O)O)ccc(N)c2c1O
inactive: [1] 146% | [2] 115% | [3] 99.6% | [4] 111% | [5] 98.4% | [6] 91.4% | [7] 109% | [8] 124% | [9] 109% | [10] 105% | [18] 117% | [12] 109% | [13] 95.6% | [14] 114% | [15] 114% | [16] 114%

CCN(CC)CCCC(Nc1c2ccc(Cl)cc2nc2ccc(OC)cc12)c1ccc(F)cc1 (configuration not stated)
active: [1] -13.9% | [2] -33.3% | [11] -86.9% | [12] -53.9% | [13] -62.9% | [14] -41% | [15] -85%
inactive: [3] 15.2% | [4] 61.7% | [5] 12.6% | [17] 41.5% | [7] 108% | [8] 84% | [9] 28.9% | [18] 81.5% | [16] 14.7%

COc1ccc(N=Nc2cc(OC)c(OC)c(OC)c2)cc1
inactive: [1] 58.2% | [2] 72.8% | [3] 87.2% | [4] 77.8% | [5] 100% | [6] 77.6% | [7] 87.7% | [8] 79.3% | [10] 58.8% | [18] 89.7% | [11] 67.6% | [12] 79.8% | [13] 63.6% | [14] 80.5% | [15] 81.4% | [16] 81.7%

O[C@@H]1CO[C@H]2[C@@H]1OC[C@@H]2O
inactive: [1] 112% | [2] 112% | [3] 102% | [4] 92.6% | [5] 121% | [6] 115% | [7] 120% | [9] 104% | [10] 121% | [18] 112% | [13] 99.6% | [14] 104% | [15] 101% | [16] 105%

CNC(=O)c1cc(Oc2ccc3c(c2)sc2nc(-c4ccc(NC(=O)Nc5ccc(Cl)c(C(F)(F)F)c5)cc4)cn23)ccn1
inactive: [1] 55.5% | [2] 76.1% | [3] 104% | [4] 93.4% | [5] 80.3% | [17] 78% | [7] 86.9% | [8] 71.7% | [9] 89.9% | [10] 19.4% | [18] 75.7% | [11] 91.1% | [12] 103% | [13] 82.6% | [14] 73.2% | [15] 102% | [16] 83.5%

Cc1cc(C)nc(NS(=O)(=O)c2ccc(Nc3nc4nc(NCc5ccccc5)nc(-c5ccc(O)cc5)c4c(=O)[nH]3)cc2)n1
inactive: [1] 26.5% | [2] 18.1% | [3] 49.5% | [4] 45.2% | [5] 18.3% | [6] 35.2% | [7] 34.2% | [8] 35.6% | [9] 20.3% | [10] 25.1% | [18] 34% | [11] 32.1% | [12] 11.2% | [13] 16.1% | [15] 19.5% | [16] 29.6%

COc1ccc2nc3cc(Cl)ccc3c(NCCCNCCO)c2c1
inactive: [9] 62.4%
active: [1] -8.29% | [2] -12.1% | [3] -23.2% | [4] -9.73% | [5] -35.9% | [17] 2.85% | [8] 6.23% | [18] 5.74% | [11] -69.1% | [12] -2.84% | [13] -18.6% | [14] -50.4% | [15] -43.6% | [16] 3.19%

CCN(CC)CCCOc1cccc2c1C(=O)c1cccc(OCCCN(CC)CC)c1C2=O
active: [1] 3.15%
inactive: [2] 18.6% | [3] 28.1% | [4] 55.8% | [5] 32.9% | [17] 25.8% | [7] 35% | [8] 58.4% | [9] 35.3% | [10] 61.7% | [11] 39.7% | [12] 24.4% | [13] 11.9% | [14] 22.5% | [15] 57.4% | [16] 40.9%

O=C(O)c1cc([N+](=O)[O-])ccc1Oc1ccccc1
inactive: [1] 91% | [2] 97.8% | [3] 97% | [4] 101% | [5] 104% | [17] 114% | [7] 105% | [8] 93.8% | [9] 101% | [10] 106% | [18] 92.7% | [11] 94.1% | [12] 96.1% | [13] 99.3% | [14] 102% | [15] 105% | [16] 98.2%

COc1ccc(Cl)cc1Nc1nc(C(F)(F)F)ccc1C(=O)N/N=C/c1ccc(Cl)cc1
inactive: [2] 20.4% | [3] 46.8% | [4] 57.2% | [5] 27.6% | [17] 45.2% | [9] 41% | [10] 37.6% | [18] 36.9% | [11] 59.2% | [12] 30.9% | [13] 23.6% | [14] 21.4% | [15] 59.4%
active: [1] -0.906% | [7] -34.7% | [8] 3.13%

From PubChem BioAssay (NCI)
